Test results as given in PMC11006913.
Substitutions are numbered along the chain they refer to.

Experiments:
Experiment in all cases: PBM; 200 nM protein, PBS
Conditions in all cases: dsDNA, one strand shown
SIX6 [1] = molecular target: T1, SIX6 (Homo sapiens, UniProt O95475 114-200, L167I)
T1 sequence: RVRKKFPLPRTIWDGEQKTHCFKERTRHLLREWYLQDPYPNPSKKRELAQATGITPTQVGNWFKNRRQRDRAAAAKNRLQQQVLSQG

SIX6 [2] = molecular target: T2, SIX6 (Homo sapiens, UniProt O95475 114-200, L143V)
T2 sequence: T1 sequence with L30V, I54L

SIX6 [3] = molecular target: T3, SIX6 (Homo sapiens, UniProt O95475 114-200, H141N)
T3 sequence: T1 sequence with H28N, I54L

SIX6 [4] = molecular target: T4, SIX6 (Homo sapiens, UniProt O95475 114-200, T165P)
T4 sequence: T1 sequence with T52P, I54L

SIX6 [5] = molecular target: T5, SIX6 (Homo sapiens, UniProt O95475 114-200, L167M)
T5 sequence: T1 sequence with I54M

SIX6 [6] = molecular target: T6, SIX6 (Homo sapiens, UniProt O95475 114-200, L143M)
T6 sequence: T1 sequence with L30M, I54L

SIX6 [7] = molecular target: T7, SIX6 (Homo sapiens, UniProt O95475 114-200, L143I)
T7 sequence: T1 sequence with L30I, I54L

SIX6 [8] = molecular target: T8, SIX6 (Homo sapiens, UniProt O95475 114-200, T165G)
T8 sequence: T1 sequence with T52G, I54L

SIX6 [9] = molecular target: T9, SIX6 (Homo sapiens, UniProt O95475 114-200, T139Q)
T9 sequence: T1 sequence with T26Q, I54L

SIX6 [10] = molecular target: T10, SIX6 (Homo sapiens, UniProt O95475 114-200, T165A)
T10 sequence: T1 sequence with T52A, I54L

SIX6 [11] = molecular target: T11, SIX6 (Homo sapiens, UniProt O95475 114-200, L167V)
T11 sequence: T1 sequence with I54V

SIX6 [12] = molecular target: T12, SIX6 (Homo sapiens, UniProt O95475 114-200)
T12 sequence: T1 sequence with I54L

SIX6 [13] = molecular target: T13, SIX6 (Homo sapiens, UniProt O95475 114-200, T165I)
T13 sequence: T1 sequence with T52I, I54L

NKX3-2 [14] = molecular target: NKX3-2 (Homo sapiens, UniProt P78367 192-278, P234S)
NKX3-2 [15] = molecular target: NKX3-2 (Homo sapiens, UniProt P78367 192-278)
NKX3-2 (Homo sapiens, UniProt P78367 192-278), sequence (P78367 192-278): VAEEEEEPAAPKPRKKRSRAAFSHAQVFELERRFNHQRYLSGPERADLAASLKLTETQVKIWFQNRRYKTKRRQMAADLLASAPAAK

NKX3-2 (Homo sapiens, UniProt P78367 192-278, P234S), sequence (P78367 192-278 P234S): as the sequence (P78367 192-278) above, with P43S counted along it

Sequence | binding signal (SIX6 [1]) | binding signal (SIX6 [2]) | binding signal (SIX6 [3]) | binding signal (SIX6 [4]) | binding signal (SIX6 [5]) | binding signal (SIX6 [6]) | binding signal (SIX6 [7]) | binding signal (SIX6 [8]) | binding signal (SIX6 [9]) | binding signal (SIX6 [10]) | binding signal (SIX6 [11]) | binding signal (SIX6 [12]) | binding signal (SIX6 [13]) | binding signal (NKX3-2 [14]) | binding signal (NKX3-2 [15])
CCATATCA | 11.1 upbm affinity estimate (log intensity, higher = more binding, comparable within an allelic series) | 10.1 upbm affinity estimate (log intensity, higher = more binding, comparable within an allelic series) | 11.1 upbm affinity estimate (log intensity, higher = more binding, comparable within an allelic series) | 9.48 upbm affinity estimate (log intensity, higher = more binding, comparable within an allelic series) | 10.4 upbm affinity estimate (log intensity, higher = more binding, comparable within an allelic series) | 10.8 upbm affinity estimate (log intensity, higher = more binding, comparable within an allelic series) | 10.2 upbm affinity estimate (log intensity, higher = more binding, comparable within an allelic series) | 11.1 upbm affinity estimate (log intensity, higher = more binding, comparable within an allelic series) | 11 upbm affinity estimate (log intensity, higher = more binding, comparable within an allelic series) | 11 upbm affinity estimate (log intensity, higher = more binding, comparable within an allelic series) | 10.8 upbm affinity estimate (log intensity, higher = more binding, comparable within an allelic series) | 10.9 upbm affinity estimate (log intensity, higher = more binding, comparable within an allelic series) | 10.8 upbm affinity estimate (log intensity, higher = more binding, comparable within an allelic series) | – | –
CGCACTCC | 8.92 upbm affinity estimate (log intensity, higher = more binding, comparable within an allelic series) | 8.98 upbm affinity estimate (log intensity, higher = more binding, comparable within an allelic series) | 8.96 upbm affinity estimate (log intensity, higher = more binding, comparable within an allelic series) | 9.15 upbm affinity estimate (log intensity, higher = more binding, comparable within an allelic series) | 8.96 upbm affinity estimate (log intensity, higher = more binding, comparable within an allelic series) | 8.9 upbm affinity estimate (log intensity, higher = more binding, comparable within an allelic series) | 9.01 upbm affinity estimate (log intensity, higher = more binding, comparable within an allelic series) | 9.09 upbm affinity estimate (log intensity, higher = more binding, comparable within an allelic series) | 9 upbm affinity estimate (log intensity, higher = more binding, comparable within an allelic series) | 9.06 upbm affinity estimate (log intensity, higher = more binding, comparable within an allelic series) | 8.95 upbm affinity estimate (log intensity, higher = more binding, comparable within an allelic series) | 9.04 upbm affinity estimate (log intensity, higher = more binding, comparable within an allelic series) | 8.97 upbm affinity estimate (log intensity, higher = more binding, comparable within an allelic series) | – | –
CGGCGGAA | 8.84 upbm affinity estimate (log intensity, higher = more binding, comparable within an allelic series) | 8.9 upbm affinity estimate (log intensity, higher = more binding, comparable within an allelic series) | 8.85 upbm affinity estimate (log intensity, higher = more binding, comparable within an allelic series) | 9.07 upbm affinity estimate (log intensity, higher = more binding, comparable within an allelic series) | 8.95 upbm affinity estimate (log intensity, higher = more binding, comparable within an allelic series) | 8.9 upbm affinity estimate (log intensity, higher = more binding, comparable within an allelic series) | 8.96 upbm affinity estimate (log intensity, higher = more binding, comparable within an allelic series) | 9.04 upbm affinity estimate (log intensity, higher = more binding, comparable within an allelic series) | 8.95 upbm affinity estimate (log intensity, higher = more binding, comparable within an allelic series) | 8.82 upbm affinity estimate (log intensity, higher = more binding, comparable within an allelic series) | 8.8 upbm affinity estimate (log intensity, higher = more binding, comparable within an allelic series) | 8.95 upbm affinity estimate (log intensity, higher = more binding, comparable within an allelic series) | 8.9 upbm affinity estimate (log intensity, higher = more binding, comparable within an allelic series) | – | –
GCTGTCCC | 8.84 upbm affinity estimate (log intensity, higher = more binding, comparable within an allelic series) | 8.8 upbm affinity estimate (log intensity, higher = more binding, comparable within an allelic series) | 8.82 upbm affinity estimate (log intensity, higher = more binding, comparable within an allelic series) | 9.07 upbm affinity estimate (log intensity, higher = more binding, comparable within an allelic series) | 8.79 upbm affinity estimate (log intensity, higher = more binding, comparable within an allelic series) | 8.89 upbm affinity estimate (log intensity, higher = more binding, comparable within an allelic series) | 8.88 upbm affinity estimate (log intensity, higher = more binding, comparable within an allelic series) | 8.98 upbm affinity estimate (log intensity, higher = more binding, comparable within an allelic series) | 9.06 upbm affinity estimate (log intensity, higher = more binding, comparable within an allelic series) | 8.87 upbm affinity estimate (log intensity, higher = more binding, comparable within an allelic series) | 9.03 upbm affinity estimate (log intensity, higher = more binding, comparable within an allelic series) | 8.86 upbm affinity estimate (log intensity, higher = more binding, comparable within an allelic series) | 8.9 upbm affinity estimate (log intensity, higher = more binding, comparable within an allelic series) | – | –
CGCAGAGC | 8.98 upbm affinity estimate (log intensity, higher = more binding, comparable within an allelic series) | 8.91 upbm affinity estimate (log intensity, higher = more binding, comparable within an allelic series) | 8.85 upbm affinity estimate (log intensity, higher = more binding, comparable within an allelic series) | 9 upbm affinity estimate (log intensity, higher = more binding, comparable within an allelic series) | 8.82 upbm affinity estimate (log intensity, higher = more binding, comparable within an allelic series) | 8.9 upbm affinity estimate (log intensity, higher = more binding, comparable within an allelic series) | 8.9 upbm affinity estimate (log intensity, higher = more binding, comparable within an allelic series) | 8.85 upbm affinity estimate (log intensity, higher = more binding, comparable within an allelic series) | 8.88 upbm affinity estimate (log intensity, higher = more binding, comparable within an allelic series) | 8.97 upbm affinity estimate (log intensity, higher = more binding, comparable within an allelic series) | 9.02 upbm affinity estimate (log intensity, higher = more binding, comparable within an allelic series) | 8.83 upbm affinity estimate (log intensity, higher = more binding, comparable within an allelic series) | 8.83 upbm affinity estimate (log intensity, higher = more binding, comparable within an allelic series) | 10.6 upbm affinity estimate (log intensity, higher = more binding, comparable within an allelic series) | 10.6 upbm affinity estimate (log intensity, higher = more binding, comparable within an allelic series)
